Here are results for nine molecules from PubChem BioAssay (NCATS).

Assay [1] deals with Calcium and integrin-binding protein 1 (Homo sapiens) (UniProt Q99828). The assay can be described thus: Primary qHTS for Identification of Calcium Integrin Binding Protein 1 (CIB1) Competitor (AID 1508620).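 Further: GST tagged CIB1 binding a fluorescein labelled alphaIIb integrin peptide tracer; top concentration of the series differs between compounds; on the % scale 0 is the no-effect control and ±100 the full control effect.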 The method in brief: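 Fluorescence polarization competition: CIB1-GST (1 uM final) preincubated with compound 15 min at room temperature, then FITC-labeled alphaIIb peptide (100 nM final) added for another 15 min. Polarization read at Ex 480/Em 540.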
Calcium and integrin-binding protein 1 (Homo sapiens), sequence (Q99828 whole entry, looked up): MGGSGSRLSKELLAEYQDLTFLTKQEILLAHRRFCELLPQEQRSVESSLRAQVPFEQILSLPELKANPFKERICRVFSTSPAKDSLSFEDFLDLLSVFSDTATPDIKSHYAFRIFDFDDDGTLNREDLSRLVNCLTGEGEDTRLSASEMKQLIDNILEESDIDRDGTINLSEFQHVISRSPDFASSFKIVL

Assay [2] is described as follows: Primary qHTS for small molecule stabilizers of the endoplasmic reticulum resident proteome: Secreted ER Calcium Modulated Protein (SERCaMP) assay (AID 1508630). Further: on the % scale 0 is the no-effect control and ±100 the full control effect. The method in brief:
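GLuc-SERCaMP-expressing SH-SY5Y cells, pretreated 16 h with compound, are challenged with thapsigargin to empty ER calcium stores; after 4 h, coelenterazine is added directly to the medium and luminescence is imaged.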
A general note: In qHTS, concentration-response curves come from the screen itself.

In assay [3] the target is Protein phosphatase 1D (Homo sapiens) (UniProt O15297). Nature of the assay: RapidFire Mass Spectrometry qHTS Assay for Modulators of WT P53-Induced Phosphatase 1 (WIP1) (AID 1347424).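 Further: amount of dephosphorylated VEPPL-S-QETFS peptide product formed by WIP1; series mostly up to about 63 µM; plate controls were DMSO wells for no effect and GSK830371 inhibitor control at 10 µM for full effect.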 The method in brief:
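WIP1 (10 nM final) was preincubated 1 h at room temperature with compounds in Tris-HCl pH 7.5, 30 mM MgCl2, TCEP, EGTA, BSA; 2 uM VEPPL-pS-QETFS phosphopeptide was added for 5 min, quenched with formic acid, and dephosphorylated product quantified by RapidFire MS.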

Assay [4] is described as follows: Validation qHTS assay for inhibitors of Activation Induced Cytidine Deaminase (AID): UDG Counterscreen signal (AID 1347427). Further: 0% is about no effect. In short, it runs like this: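 Counterscreen read of UDG activity (2 U/mL, 4/3x) in the FRET deamination format with AID (1 uM, 4/3x), DJC20/DJC23 substrates (250 nM, 4x), 4 h at room temperature. NaOH stop, fluorescence at 560 ex/665 em.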

For assay [5], the target named is Single-stranded DNA cytosine deaminase (Homo sapiens) (UniProt Q9GZX7). Nature of the assay: Validation qHTS assay for inhibitors of Activation Induced Cytidine Deaminase (AID): AID signal (AID 1347429). Further: on the % scale 0 is the no-effect control and ±100 the full control effect. The method in brief: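 Fluorescence at 540 nm excitation and 590 nm emission reports ssDNA cytosine deamination by AID, with UDG in the same well. Compound-treated reactions ran 4 hr at room temperature with DJC20/DJC23 substrate, followed by 30 min NaOH treatment.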
Single-stranded DNA cytosine deaminase (Homo sapiens), sequence (Q9GZX7 whole entry, looked up): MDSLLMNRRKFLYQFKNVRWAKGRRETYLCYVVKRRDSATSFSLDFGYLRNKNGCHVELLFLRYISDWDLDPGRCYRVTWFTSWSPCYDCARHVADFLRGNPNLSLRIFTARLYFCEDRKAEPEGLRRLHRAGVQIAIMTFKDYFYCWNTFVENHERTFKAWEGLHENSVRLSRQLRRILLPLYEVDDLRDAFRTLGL

Assay [6] is described as follows: Primary qHTS for inhibitors of La Crosse Virus (LACV) - induced cell death in SH-SY5Y cells (AID 1508616).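 Further: top concentration of the series differs between compounds; 0% = infected DMSO wells and 100% = uninfected DMSO wells; higher means more rescue of cells from virus-induced death.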 In short, it runs like this: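 Protection against LACV-induced cell death is scored in SH-SY5Y cells exposed to compounds and virus (0.01 MOI) for 6 days. Data normalized to virus-infected DMSO wells and virus-free DMSO wells.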
Assay [7] has as its target Calcium and integrin-binding protein 1 (Homo sapiens) (UniProt Q99828). Nature of the assay: Validation qHTS for Identification of Calcium Integrin Binding protein 1 (CIB1) Competitor (AID 1508618). Further: on the % scale 0 is the no-effect control and ±100 the full control effect. The method in brief: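 Fluorescence polarization with 1 uM CIB1-GST and 100 nM FITC-alphaIIb peptide in HEPES pH 7.4, NaCl, 5 mM CaCl2, Tween20. Compounds at up to 114 uM final, preincubated with protein 15 min; read after 15 min more at RT.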

Assay [8] in a line: A High-Content qHTS Against Drug Library for the Identification of Small Molecules that Inhibit DYT1 Early Onset Primary Dystonia-Associated Cell Pathology (AID 1645839; calls by dose curve; further: series mostly up to about 46 µM). In short, it runs like this: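 Readout: %pathology, the punctate EGFP-TorsinA distribution from imaging, as the primary channel and cell count as the toxicity counterscreen. HEK293 Flp-In cells expressing delE TorsinA were induced with tetracycline and treated with compound for 48 h.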

Assay [9] addresses Cytochrome P450 2D6 (Homo sapiens) (UniProt P10635). The assay can be described thus: Cytochrome P450 family 2 subfamily D member 6 (CYP2D6) small molecule antagonists: luciferase biochemical (cell-free) qHTS assay (AID 1645840; active means well fitted curve in the direction sought with a large enough effect in the repeat runs; an effect the other way counts as inactive or inconclusive; further: nearly all actives have a fitted effect of over 55% in size; further: potency means the concentration at half of the fitted maximal effect). The method in brief:
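P450-Glo luminescent screen: recombinant CYP2D6 enzyme–proluciferin substrate mix preincubated with compound 10 min at room temperature, then NADPH regeneration added for 1 h at room temperature. Detection reagent added for 20 min; luciferin light read as relative luminescence units.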

Assay [10] concerns the target Cytochrome P450 3A4 (Homo sapiens) (UniProt P08684). The assay can be described thus: Cytochrome P450 family 3 subfamily A member 4 (CYP3A4) small molecule antagonists: luciferase qHTS assay (AID 1645841; active means well fitted curve in the direction sought with a large enough effect in the repeat runs; an effect the other way counts as inactive or inconclusive; further: nearly all actives have a fitted effect of over 45% in size). In short, it runs like this: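 P450-Glo CYP3A4 enzyme with proluciferin substrate was preincubated with DMSO-dissolved compounds for 10 min at room temperature. NADPH regeneration solution started a 1 h reaction. Detection reagent stopped it, and luminescence was read after 20 min.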

For assay [11], the target named is Cytochrome P450 2C9 (Homo sapiens) (UniProt P11712). The assay can be described thus: Cytochrome P450 family 2 subfamily C member 9 (CYP2C9) small molecule antagonists: luciferase biochemical (cell-free) qHTS assay (AID 1645842; active means well fitted curve in the direction sought with a large enough effect in the repeat runs; an effect the other way counts as inactive or inconclusive; further: nearly all actives have a fitted effect of over 55% in size; further: potency means the concentration at half of the fitted maximal effect). In short, it runs like this:
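Luminescence, after 20 min with luciferin detection reagent, reflected CYP2C9 turnover during a 1 h NADPH-driven reaction at 37C. Enzyme-substrate mix contained 0.4% bovine serum albumin and was preincubated with compound 10 min at room temperature.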

In assay [12] the target is Papain (Carica papaya) (UniProt P00784). The assay can be described thus: Primary qHTS assay for inhibitors of the protease papain (AID 1645873).
Papain (Carica papaya), sequence (P00784 whole entry, looked up, the tested form may be a part): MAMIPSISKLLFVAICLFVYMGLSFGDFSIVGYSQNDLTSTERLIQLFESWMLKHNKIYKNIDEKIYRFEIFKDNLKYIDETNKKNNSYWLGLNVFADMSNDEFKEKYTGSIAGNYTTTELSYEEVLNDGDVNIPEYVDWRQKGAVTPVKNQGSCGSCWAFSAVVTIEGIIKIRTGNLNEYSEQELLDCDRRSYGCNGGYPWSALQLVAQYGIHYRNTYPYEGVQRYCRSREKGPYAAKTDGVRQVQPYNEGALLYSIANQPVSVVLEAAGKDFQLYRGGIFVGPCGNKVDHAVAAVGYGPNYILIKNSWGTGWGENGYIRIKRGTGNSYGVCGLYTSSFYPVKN
Assay [13] is described as follows: Primary qHTS for inhibitors of nuclear receptor binding SET domain protein 2 (NSD2) in an isogenic RCH-ACV NSD2 p.E1099K mutant (9B) (AID 1645876). Further: nearly all actives have a fitted effect of over 70% in size. Further: potency means the concentration at half of the fitted maximal effect.
Assay [14] in a line: qHTS to identify inhibitors of the type 1 interferon - major histocompatibility complex class I in skeletal muscle: primary screen against the NCATS Mechanism Interrogation Plate v5.0 (MIPE) Libary (AID 1347411).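 Further: plate controls were vehicle for no effect and reference inhibitor for full effect; nearly all actives have a fitted effect of over 65% in size.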 The method in brief: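 Luminescence from HiBiT-tagged endogenous HLA-B*08:01 served as the MHC class I read-out. CRISPR-engineered C25cl48 human myoblasts received 4.0 ng/ml IFN-beta plus compound for 24 hrs, with an 11-point, 1:3 series topping at 46 uM final.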

For assay [15], the target named is N-terminal Xaa-Pro-Lys N-methyltransferase 1 (Homo sapiens) (UniProt Q9BV86). Nature of the assay: Confirmatory qHTS for Inhibitors of N-terminal methyltransferase 1 (NTMT1): MTaseGlo Assay (AID 1645874). Further: potency means the concentration at half of the fitted maximal effect; nearly all actives have a fitted effect of over 65% in size. In short, it runs like this:
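NTMT1 (125 nM) preincubated 15 min with compound and 100 uM SAM, then 1 uM SPKRIA peptide added for 30 min at room temperature. SAH detected by MTase-Glo luminescence; normalized to no-enzyme and DMSO controls, fitted to 4-parameter Hill.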

The target of assay [16] is Calcium and integrin-binding protein 1 (Homo sapiens) (UniProt Q99828). The assay can be described thus: Confirmatory qHTS for Identification of Calcium Integrin Binding Protein 1 (CIB1) Competitor (AID 1508617). Further: on the % scale 0 is the no-effect control and ±100 the full control effect; nearly all actives have a fitted effect of over 65% in size. In short, it runs like this: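 FP competition: CIB1-GST (1 uM final) in 5 mM HEPES pH 7.4, 125 mM NaCl, 5 mM CaCl2, 0.01% Tween20 preincubated 15 min RT with compounds (up to 114 uM), then FITC-alphaIIb peptide (100 nM), 15 min RT; Ex 480/Em 540.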

A short description of assay [17]: Counterscreen qHTS for small molecule stabilizers of the endoplasmic reticulum resident proteome: GLuc-NoTag assay (AID 1508627). Further: potency means the concentration at half of the fitted maximal effect. In short, it runs like this: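 SH-SY5Y cells stably expressing constitutively secreted GLuc (no SERCaMP tag) were pre-incubated 5 h, treated with compound for 19 h, then 100 nM thapsigargin for 4 h at 37C; medium GLuc read by coelenterazine luminescence.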
Background: The purpose of a counterscreen is to sort out artefacts and off-target activity.

Assay [18] can be described thus: Cell Viability qHTS for small molecule stabilizers of the endoplasmic reticulum resident proteome (AID 1508629). The following applies: cell viability counter-screen, 100 nM thapsigargin for final 4 h.
Assay [19] concerns the target Protein phosphatase 1D (Homo sapiens) (UniProt O15297). The assay can be described thus: Rhodamine-PBP qHTS Assay for Modulators of WT P53-Induced Phosphatase 1 (WIP1) (AID 1347425). Further: % of control where 0% means no effect. The method in brief: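 WIP1 (5 nM final) was preincubated with compound for 1 hour at room temperature. It then dephosphorylated 10 uM VEPPL-pS-QETFS peptide in Tris-HCl pH 7.5 with 30 mM MgCl2. Released Pi was detected by 10 uM Rh-PBP fluorescence (ex 525/em 598 nm) read at 1-min intervals for 11 min, as delta f1 - f0.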

Values joined by “and” are separate entries in the source; they are usually repeats but may differ in a detail not shown here. Identical values can stand only once. Unmarked numbers belong to inactive results. Inconclusive results are not listed. Active and inactive are the calls of the source. Unless noted, the call rests on the fitted dose curve; in most records, active means well fitted curve in the direction sought with a large enough effect; inconclusive means small, poorly fitted or top-dose-only effect, or another doubt; inactive means no such curve, though single readings can be large; an effect the other way counts as inactive or inconclusive.

Cytochrome P450 2C9 (Homo sapiens), sequence (P11712 whole entry, looked up): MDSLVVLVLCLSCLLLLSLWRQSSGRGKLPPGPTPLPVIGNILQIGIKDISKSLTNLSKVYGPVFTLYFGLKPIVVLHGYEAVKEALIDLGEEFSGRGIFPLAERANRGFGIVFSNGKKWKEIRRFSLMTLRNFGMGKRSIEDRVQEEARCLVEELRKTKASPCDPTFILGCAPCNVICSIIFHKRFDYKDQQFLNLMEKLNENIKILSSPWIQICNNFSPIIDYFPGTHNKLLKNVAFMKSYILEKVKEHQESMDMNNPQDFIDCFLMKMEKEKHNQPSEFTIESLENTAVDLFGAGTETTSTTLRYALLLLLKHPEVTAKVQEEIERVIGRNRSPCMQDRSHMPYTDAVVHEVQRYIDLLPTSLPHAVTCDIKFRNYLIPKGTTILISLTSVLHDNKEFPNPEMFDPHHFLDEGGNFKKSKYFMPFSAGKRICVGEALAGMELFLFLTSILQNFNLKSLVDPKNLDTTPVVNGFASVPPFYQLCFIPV
Cytochrome P450 2D6 (Homo sapiens), sequence (P10635 whole entry, looked up): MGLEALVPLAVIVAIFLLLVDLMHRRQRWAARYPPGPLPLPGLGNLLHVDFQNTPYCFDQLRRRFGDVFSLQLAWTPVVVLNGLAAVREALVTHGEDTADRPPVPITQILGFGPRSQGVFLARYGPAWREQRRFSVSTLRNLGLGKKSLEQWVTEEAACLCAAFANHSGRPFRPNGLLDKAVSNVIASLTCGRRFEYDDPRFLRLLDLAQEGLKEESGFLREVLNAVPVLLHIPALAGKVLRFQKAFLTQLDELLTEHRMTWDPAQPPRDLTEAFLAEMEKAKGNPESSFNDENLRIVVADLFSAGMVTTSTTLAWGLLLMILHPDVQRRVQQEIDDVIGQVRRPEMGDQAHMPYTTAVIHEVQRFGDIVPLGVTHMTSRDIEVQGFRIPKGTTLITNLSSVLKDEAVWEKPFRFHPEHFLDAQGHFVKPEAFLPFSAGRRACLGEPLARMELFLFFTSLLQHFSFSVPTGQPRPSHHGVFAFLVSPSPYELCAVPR
Protein phosphatase 1D (Homo sapiens), sequence (O15297 whole entry, looked up): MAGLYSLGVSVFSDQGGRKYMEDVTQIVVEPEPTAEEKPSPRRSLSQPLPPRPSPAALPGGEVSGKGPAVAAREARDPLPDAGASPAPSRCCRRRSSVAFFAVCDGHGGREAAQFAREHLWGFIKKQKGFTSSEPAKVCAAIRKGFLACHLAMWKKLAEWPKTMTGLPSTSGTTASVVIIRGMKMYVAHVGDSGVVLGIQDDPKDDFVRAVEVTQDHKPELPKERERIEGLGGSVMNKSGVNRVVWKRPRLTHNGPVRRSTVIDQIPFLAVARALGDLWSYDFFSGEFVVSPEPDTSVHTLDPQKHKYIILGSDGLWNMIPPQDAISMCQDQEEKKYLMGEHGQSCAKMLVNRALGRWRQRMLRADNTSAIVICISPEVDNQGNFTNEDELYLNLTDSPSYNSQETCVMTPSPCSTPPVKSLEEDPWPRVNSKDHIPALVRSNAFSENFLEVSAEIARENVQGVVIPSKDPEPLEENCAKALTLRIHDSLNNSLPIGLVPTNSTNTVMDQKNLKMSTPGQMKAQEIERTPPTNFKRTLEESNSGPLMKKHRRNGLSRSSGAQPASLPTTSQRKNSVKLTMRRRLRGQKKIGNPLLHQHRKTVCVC
Cytochrome P450 3A4 (Homo sapiens), sequence (P08684 whole entry, looked up): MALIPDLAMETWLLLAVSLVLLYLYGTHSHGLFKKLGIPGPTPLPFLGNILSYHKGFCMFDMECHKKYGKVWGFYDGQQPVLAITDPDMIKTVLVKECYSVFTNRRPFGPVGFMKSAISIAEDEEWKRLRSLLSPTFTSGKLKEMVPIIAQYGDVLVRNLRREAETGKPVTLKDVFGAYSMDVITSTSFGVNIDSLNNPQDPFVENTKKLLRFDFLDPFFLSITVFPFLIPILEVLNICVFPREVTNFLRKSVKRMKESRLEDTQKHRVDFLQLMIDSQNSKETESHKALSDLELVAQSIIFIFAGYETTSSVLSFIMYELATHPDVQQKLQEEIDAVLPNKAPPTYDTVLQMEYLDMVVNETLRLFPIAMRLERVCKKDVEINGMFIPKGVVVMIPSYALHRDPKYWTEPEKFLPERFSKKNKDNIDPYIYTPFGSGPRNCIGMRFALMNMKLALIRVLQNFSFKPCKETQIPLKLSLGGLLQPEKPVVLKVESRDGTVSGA
N-terminal Xaa-Pro-Lys N-methyltransferase 1 (Homo sapiens), sequence (Q9BV86 whole entry, looked up): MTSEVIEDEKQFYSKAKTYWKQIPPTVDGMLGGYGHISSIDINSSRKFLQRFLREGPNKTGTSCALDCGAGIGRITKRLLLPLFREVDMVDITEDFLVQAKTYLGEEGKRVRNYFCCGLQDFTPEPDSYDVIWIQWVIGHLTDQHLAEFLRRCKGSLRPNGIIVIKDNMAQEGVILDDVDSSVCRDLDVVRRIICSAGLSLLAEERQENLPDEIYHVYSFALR

For the molecule `Cc1cc(C=c2sc3nc4ccccc4n3c2=O)c(C)n1-c1ccccc1`, the result in [1] was inactive. Further, in assay [2], the Potency result is “inactive”.

Consider `Cc1csc(NC(=O)c2sc3nc4c(c(C(F)(F)F)c3c2N)CCC4)n1`, for which, in assay [1], the outcome was inactive. For the same molecule, in assay [2], the Potency entry was “inactive”.

Take `CCOC(=O)C1=C[C@]2(CC)CCCN3CCc4c(n1c1ccccc41)[C@@H]32`: the Potency result in assay [3], in [5], in assay [7], in assay [2] and in assay [8] was “inactive” throughout. Besides, the result in [4], in assay [6] and in assay [1] was inactive. In [9], the Potency is 4.9 µM (active).

With `N=c1nc(N2CCCCC2)cc(N)n1O`, the Potency entry in assay [3], in assay [5], in assay [2], in [10], in assay [11] and in [12] was “inactive” in each case. In addition, in assay [13], the Potency result was “inactive”. For the same molecule, the molecule was called inactive in [4] and in assay [6]. Moreover, the Potency in assay [9] was 7.76 µM (active).

For `CCOc1ccc(Cc2cc([C@@H]3O[C@H](CO)[C@@H](O)[C@H](O)[C@@H]3O)ccc2Cl)cc1`, the result in [1] was inactive.

`COc1cc2c(cc1OC)CN(CCc1ccc(NC(=O)c3cccc4c(=O)c5cccc(OC)c5[nH]c34)cc1)CC2`: the Potency result in assay [14], in [2] and in [13] was “inactive” throughout. In addition, the figures for the Potency in [11] and in assay [15] were 3.01 µM (active) and 35.5 µM (active), respectively.

Consider `NC[C@H](O)c1ccc(O)c(O)c1`, for which the outcome in assay [4], in [6] and in [1] was inactive. Moreover, the Potency result in assay [5], in [16], in assay [7], in assay [2], in assay [8] and in assay [9] was “inactive” throughout. Also, the Potency entry in [13] is “inactive”.

For `OC(CN1CCC(Cc2ccc(F)cc2)CC1)c1ccc(Cl)cc1` (stereo unspecified), the Potency result in assay [3], in assay [5], in assay [7], in [2], in [8] and in assay [11] was “inactive” in each case. The Potency result in assay [12] and in [13] was “inactive” throughout. The result in assay [4], in assay [6] and in [1] was inactive. Also, the Potency was 17.8 µM (active) in assay [17]; 15.5 nM (active) and 53.5 nM (active) in assay [9]. For the same molecule, the max response in assay [18] was -25.9%.

As for `C#Cc1cccc(Nc2ncnc3cc(OCCOC)c(OCCOC)cc23)c1`, the Potency result in assay [3], in assay [8], in assay [9] and in [11] was “inactive” each time. Also, the result in assay [19], in [6] and in assay [1] was inactive. Besides, the Potency in assay [13] was 8.41 µM (active).
